Data on 3 compounds can be found in PubChem BioAssay (EPA / NIEHS).

Active and inactive are the calls of the source. Rule for the calls: active = hit-call score of the fitted dose curve at least 0.9, where 1 is the maximum; inactive = score below 0.9.

Read-out in assay [1]: Transforming growth factor beta 1 (TGFb1), TGFB1 (gene 7040)
As to the kind of experiment: BSK_KF3CT_TGFb1: BioMAP Diversity Plus: KF3CT Assay for Transforming growth factor beta 1 (TGFb1) Biomarker Activity (AID 2283072). Particulars: primary human keratinocytes with fibroblasts; actives raise or lower the signal. Summed up:
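ELISA quantifies TGF-b1 at 24 h post-dose in a primary human skin co-culture of keratinocytes and fibroblasts, with gain or loss judged against DMSO. Parallel SRB total-protein staining flags overt cytotoxicity.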

Read-out in assay [2]: C-C motif chemokine 2 (Homo sapiens) (UniProt P13500)
As to the kind of experiment: BSK_KF3CT_MCP1: BioMAP Diversity Plus: KF3CT Assay for Monocyte Chemoattractant Protein 1 (MCP1/CCL2) Biomarker Activity (AID 2283073). As to conditions: primary human keratinocytes with fibroblasts; actives raise or lower the signal. Summed up:
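Human keratinocyte plus foreskin fibroblast primary co-culture exposed to chemical for 24 h. MCP-1 levels measured by ELISA. Bidirectional curve fitting relative to DMSO negative control as baseline.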

Read-out in assay [3]: Matrix Metallopeptidase 9 (MMP9), MMP9 (gene 4318)
As to the kind of experiment: BSK_KF3CT_MMP9: BioMAP Diversity Plus: KF3CT Assay for Matrix Metallopeptidase 9 (MMP9) Biomarker Activity (AID 2283074).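 For AC50: MMP9 protein level quantified by ELISA in the co-culture.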 Particulars: primary human keratinocytes with fibroblasts; actives raise or lower the signal. Summed up:
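ELISA read-out of MMP-9 at 24 h post-dosing in a co-culture of human skin keratinocytes and foreskin fibroblasts. Gain or loss of signal was fitted in both directions against DMSO.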

Read-out in assay [4]: urokinase plasminogen activator (uPA), PLAU (gene 5328)
As to the kind of experiment: BSK_KF3CT_uPA: BioMAP Diversity Plus: KF3CT Assay for urokinase plasminogen activator (uPA) Biomarker Activity (AID 2283075). Particulars: primary human keratinocytes with fibroblasts; actives raise or lower the signal. The method, boiled down: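 Skin co-culture (keratinocytes + foreskin fibroblasts), human primary; 24 h post-dose; uPA by ELISA; gain/loss fit vs DMSO baseline.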

Read-out in assay [5]: CD40, CD40 (gene 958)
Briefly: BSK_LPS_CD40: BioMAP Diversity Plus: LPS Assay for CD40 Biomarker Activity (AID 2283076). As to conditions: primary human HUVEC with PBMC; actives raise or lower the signal. The method, boiled down:
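Primary human umbilical vein endothelial cells co-cultured with peripheral blood mononuclear cells, LPS-stimulated, were dosed with chemical and read 24 h later. CD40 levels were measured by ELISA and fitted bidirectionally against DMSO as negative control and baseline.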

Read-out in assay [6]: E-selectin (Homo sapiens) (UniProt P16581)
As to the kind of experiment: BSK_LPS_Eselectin: BioMAP Diversity Plus: LPS Assay for Eselectin Biomarker Activity (AID 2283077). As to conditions: primary human HUVEC with PBMC; actives raise or lower the signal. Summed up:
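Human umbilical vein endothelial cells co-cultured with peripheral blood mononuclear cells under LPS stimulation; E-selectin measured by ELISA 24 h after chemical dosing. Activity fitted bidirectionally against DMSO as negative control and baseline.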

Read-out in assay [7]: Interleukin-8 (IL8), CXCL8 (gene 3576)
As to the kind of experiment: BSK_LPS_IL8: BioMAP Diversity Plus: LPS Assay for Interleukin-8 (IL8) Biomarker Activity (AID 2283078). Particulars: primary human HUVEC with PBMC; actives raise or lower the signal. The method, boiled down: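 Human umbilical vein endothelial cells co-cultured with PBMC were stimulated with LPS; IL-8 levels were measured by ELISA 24 h after chemical dosing. Activity was fitted bidirectionally against DMSO as negative control and baseline.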

Assay [8] is described as follows: BSK_LPS_SRB: Viability Assessment in the BioMAP Diversity Plus: LPS Assay (AID 2283079).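 Note: total protein by sulforhodamine B absorbance as a cytotoxicity measure; measured one day after compound addition.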 As to conditions: primary human HUVEC with PBMC. The method, boiled down:
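Human umbilical vein endothelial cells co-cultured with PBMC (LPS system) were dosed for 24 h. Total protein was stained with 0.1% sulforhodamine B after 10% TCA fixation, read at 560 nm, and fitted bidirectionally against DMSO baseline.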

Read-out in assay [9]: Interleukin-1 alpha (IL1a), IL1A (gene 3552)
As to the kind of experiment: BSK_LPS_IL1a: BioMAP Diversity Plus: LPS Assay for Interleukin-1 alpha (IL1a) Biomarker Activity (AID 2283080). Particulars: primary human HUVEC with PBMC; actives raise or lower the signal. The method, boiled down:
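Human umbilical vein endothelial cells co-cultured with peripheral blood mononuclear cells were LPS-stimulated and exposed to test chemicals for 24 h. IL-1 alpha was quantified by ELISA, with bidirectional curve fitting against DMSO as the negative control and baseline.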

Read-out in assay [10]: Monocyte Chemoattractant Protein-1 (MCP1), CCL2 (gene 6347)
Briefly: BSK_LPS_MCP1: BioMAP Diversity Plus: LPS Assay for Monocyte Chemoattractant Protein-1 (MCP1) Biomarker Activity (AID 2283081). As to conditions: primary human HUVEC with PBMC; actives raise or lower the signal. Summed up: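 HUVEC plus PBMC co-culture (human primary cells, LPS system) exposed to test chemical for 24 h; MCP-1 measured by ELISA. Bidirectional curve fitting against DMSO baseline; parallel SRB total-protein staining flags overt cytotoxicity.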

Assay [11] can be described thus: BSK_LPS_PGE2: BioMAP Diversity Plus: LPS Assay for Prostaglandin E2 (PGE2) Biomarker Activity (AID 2283082). Particulars: primary human HUVEC with PBMC; actives raise or lower the signal. The method, boiled down:
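PGE2 release measured by ELISA in an LPS-activated co-culture of human umbilical vein endothelial cells and peripheral blood mononuclear cells, read at 24 h post-dosing. DMSO served as baseline for bidirectional curve fitting.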

Read-out in assay [12]: Macrophage colony-stimulating factor (MCSF), CSF1 (gene 1435)
As to the kind of experiment: BSK_LPS_MCSF: BioMAP Diversity Plus: LPS Assay for Macrophage colony-stimulating factor (MCSF) Biomarker Activity (AID 2283083). As to conditions: primary human HUVEC with PBMC; actives raise or lower the signal. Summed up:
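Human umbilical vein endothelial cells co-cultured with peripheral blood mononuclear cells were exposed to compound for 24 h. M-CSF levels were measured by ELISA, and bidirectional curve fitting used DMSO as the negative control and baseline.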

Read-out in assay [13]: Tissue Factor, F3 (gene 2152)
As to the kind of experiment: BSK_LPS_TissueFactor: BioMAP Diversity Plus: LPS Assay for Tissue Factor Biomarker Activity (AID 2283084). As to conditions: primary human HUVEC with PBMC; actives raise or lower the signal. The method, boiled down: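 Human umbilical vein endothelial cells co-cultured with peripheral blood mononuclear cells were dosed and stimulated with LPS. Cell-surface CD142 was quantified by ELISA at 24 h. Activity was fitted bidirectionally against DMSO baseline.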

Read-out in assay [14]: Tumor necrosis factor (Homo sapiens) (UniProt P01375)
As to the kind of experiment: BSK_LPS_TNFa: BioMAP Diversity Plus: LPS Assay for Tumour Necrosis Factor alpha (TNFa) Biomarker Activity (AID 2283085).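 For AC50: TNFa protein level quantified by ELISA in the co-culture.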 As to conditions: primary human HUVEC with PBMC; actives raise or lower the signal. The method, boiled down:
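TNFa was quantified by ELISA in LPS-activated co-cultures of human endothelial cells and PBMC, 24 h post-dosing. Both increases and decreases versus DMSO were fitted.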

Read-out in assay [15]: Vascular cell adhesion molecule 1 (VCAM1), VCAM1 (gene 7412)
Briefly: BSK_LPS_VCAM1: BioMAP Diversity Plus: LPS Assay for Vascular cell adhesion molecule 1 (VCAM1) Biomarker Activity (AID 2283086). Particulars: primary human HUVEC with PBMC; actives raise or lower the signal. The method, boiled down: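 VCAM-1 quantified by ELISA in an LPS-activated co-culture of human endothelial cells and peripheral blood mononuclear cells, read 24 h post-treatment. Fitted in both directions versus DMSO; parallel SRB staining flags overt cytotoxicity.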

Read-out in another assay: CD38, CD38 (gene 952)
Briefly: BSK_SAg_CD38: BioMAP Diversity Plus: SAg Assay for CD38 Biomarker Activity (AID 2283087). As to conditions: primary human HUVEC with PBMC; actives raise or lower the signal. The method, boiled down: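 CD38 quantified by ELISA (fluorescence) in a superantigen-activated endothelial cell–PBMC co-culture at 24 h post-dose. Activity fitted in both directions relative to DMSO; parallel SRB and Alamar Blue cytotoxicity read-outs.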

Read-out in assay [16]: CD40, CD40 (gene 958)
As to the kind of experiment: BSK_SAg_CD40: BioMAP Diversity Plus: SAg Assay for CD40 Biomarker Activity (AID 2283088). As to conditions: primary human HUVEC with PBMC; actives raise or lower the signal. Summed up:
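Human umbilical vein endothelial cells co-cultured with PBMC; CD40 levels measured by ELISA with fluorescence read-out 24 h after chemical dosing. Gain or loss of signal fitted bidirectionally against DMSO baseline.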

Read-out in assay [17]: Monocyte Chemoattractant Protein-1 (MCP1), CCL2 (gene 6347)
As to the kind of experiment: BSK_SAg_MCP1: BioMAP Diversity Plus: SAg Assay for Monocyte Chemoattractant Protein-1 (MCP1) Biomarker Activity (AID 2283090). As to conditions: primary human HUVEC with PBMC; actives raise or lower the signal. Summed up: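 Values derive from bidirectional fitting of ELISA-measured MCP1 against DMSO controls. Readings were taken 24 h after dosing human vascular endothelial cells co-cultured with peripheral blood mononuclear cells under superantigen stimulation.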

Read-out in assay [18]: E-selectin (Homo sapiens) (UniProt P16581)
Briefly: BSK_SAg_Eselectin: BioMAP Diversity Plus: SAg Assay for Eselectin Biomarker Activity (AID 2283091). Particulars: primary human HUVEC with PBMC; actives raise or lower the signal. Summed up: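 HUVEC co-cultured with PBMC, compound dosed then read at 24 h; E-selectin measured by ELISA. Activity fitted bidirectionally against DMSO as negative control and baseline.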

Read-out in the next assay: CD69, CD69 (gene 969)
As to the kind of experiment: BSK_SAg_CD69: BioMAP Diversity Plus: SAg Assay for CD69 Biomarker Activity (AID 2283089).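 For AC50: cell surface CD69 protein quantified by ELISA with fluorescence detection.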 Particulars: primary human HUVEC with PBMC; actives raise or lower the signal. Summed up: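 Primary human vascular co-culture (umbilical vein endothelium with peripheral blood mononuclear cells) exposed to test chemical for 24 h. CD69 levels quantified by fluorescence ELISA; DMSO served as negative control for bidirectional fitting.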

Tumor necrosis factor (Homo sapiens), sequence (P01375 whole entry, looked up): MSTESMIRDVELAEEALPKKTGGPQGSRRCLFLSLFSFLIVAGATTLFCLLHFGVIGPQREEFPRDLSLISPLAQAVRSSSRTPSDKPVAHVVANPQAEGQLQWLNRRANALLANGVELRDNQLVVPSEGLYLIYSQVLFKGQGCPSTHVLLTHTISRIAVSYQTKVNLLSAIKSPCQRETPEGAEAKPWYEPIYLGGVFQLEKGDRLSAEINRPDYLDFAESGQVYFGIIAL
E-selectin (Homo sapiens), sequence (P16581 whole entry, looked up): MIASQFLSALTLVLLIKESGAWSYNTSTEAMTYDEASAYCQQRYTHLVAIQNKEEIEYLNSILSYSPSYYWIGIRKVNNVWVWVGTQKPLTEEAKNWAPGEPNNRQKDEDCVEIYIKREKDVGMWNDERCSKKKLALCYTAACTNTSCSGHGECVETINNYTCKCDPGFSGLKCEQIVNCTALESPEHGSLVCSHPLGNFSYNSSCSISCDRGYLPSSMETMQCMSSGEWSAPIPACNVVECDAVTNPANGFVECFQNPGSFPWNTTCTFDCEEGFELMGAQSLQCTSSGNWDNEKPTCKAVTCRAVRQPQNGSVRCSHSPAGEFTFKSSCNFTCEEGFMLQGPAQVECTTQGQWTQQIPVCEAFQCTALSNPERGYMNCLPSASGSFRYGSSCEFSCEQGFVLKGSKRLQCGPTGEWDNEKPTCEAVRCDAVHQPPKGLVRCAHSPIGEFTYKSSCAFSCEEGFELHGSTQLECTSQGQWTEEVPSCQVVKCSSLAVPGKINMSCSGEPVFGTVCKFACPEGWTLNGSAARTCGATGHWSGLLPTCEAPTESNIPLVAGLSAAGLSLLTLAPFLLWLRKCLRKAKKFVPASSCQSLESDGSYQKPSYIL

Usually AC50 stands for the concentration giving half of the maximal activity seen. Consider `CC(C)Nc1nc(Cl)nc(NC(C)C)n1`, for which the outcome in assay [1] was “inactive”; in assay [2], “inactive”; in [3], “inactive”; in [4], “inactive”; in the assay with CD40, CD40 (gene 958) [5] it was “inactive”; in assay [6], “inactive”. The outcome in assay [7], in assay [8], in [9], in [10], in assay [11] and in assay [12] was inactive. Besides, the outcome in [13] was “inactive”; in assay [15], “inactive”; in the assay with CD38, CD38 (gene 952) it was “inactive”; with CD40, CD40 (gene 958) [16] it was “inactive”; in assay [17] it was “inactive”. The AC50 was 7.35 µM (active) in assay [14] and 4.2 µM (active) in assay [18].

As to `COC(=O)N(C(=O)N1CO[C@@]2(C(=O)OC)Cc3cc(Cl)ccc3C2=N1)c1ccc(OC(F)(F)F)cc1`, the outcome in assay [1], in assay [2], in assay [4], in [6], in assay [9] and in [10] was inactive. The outcome in [11], in [12], in assay [13], in assay [14], in assay [15] and in [18] was inactive. In addition, the concentration at half-maximal activity (AC50) in assay [3] is 3.16 µM (active); with CD40, CD40 (gene 958) [5] it was 12.4 µM (active); in assay [7], 5.43 µM (active); in [8] it was 5.89 µM (active); with CD40, CD40 (gene 958) [16], 5.46 µM (active); with CD69, CD69 (gene 969) it was 6.93 µM (active). Moreover, the concentration at half-maximal activity (AC50) in assay [17] is 5.47 µM (active).

Take `CCC(C)n1c(=O)[nH]c(C)c(Br)c1=O` (configuration not stated): the outcome in assay [1] was “inactive”; in assay [3] it was “inactive”; in [4], “inactive”; with CD40, CD40 (gene 958) [5], “inactive”; in assay [6], “inactive”; in assay [7] it was “inactive”. In addition, the outcome in assay [8], in assay [9], in [10], in assay [11], in assay [12] and in assay [13] was inactive. In addition, the outcome in assay [15] was “inactive”; in the assay with CD38, CD38 (gene 952), “inactive”; in the assay with CD40, CD40 (gene 958) [16], “inactive”; in the assay with CD69, CD69 (gene 969), “inactive”; in [17] it was “inactive”; in assay [18], “inactive”. The half-maximal activity concentration (AC50) in assay [14] is 10.5 µM (active).
